KB-V1 MDR tox = kills drug-selected multidrug resistant KB-V1 cells; KB-V1 MDR cells viability, CellTiter-Glo, 72 h; Potency, µM (doses to about 46.1 µM), most hits filed as cytotoxic; 3.4% of 400,000 active; AID 1347076; also: % is scaled to controls: 0 for no effect and ±100 for the full control effect; nearly all actives have a fitted effect of over 60% in size
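Following 72 h at 37 degrees C with compound, KB-V1 cell viability was read by CellTiter-Glo luminescence, medium being phenol-red-free DMEM plus 10% FBS; concentration-response parameters came from normalized, curve-fitted qHTS data.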
SW480 rereplic = induces DNA re-replication in SW480 colon adenocarcinoma cells | AID 624297 | Potency, µM (titrated, usually from 46.1 µM), inactives show top-dose re-replication activation, hits mostly activators | SW480 DNA re-replication, Hoechst DNA content imaging, 48 h | 1.8% of 340,000 active; also: % of control where 0% means no effect; nearly all actives have a fitted effect of over 55% in size
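First, 250 cells per well were seeded. Next, compound or vehicle (23 nL) was pinned in, plates sat 48 hr at 37 C. Finally Hoechst was added for 40 min before fluorescence scanning.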
ELG1 DNA repair = inhibitors of ELG1-dependent DNA repair in HEK293T cells; HEK293T ELG1-luciferase reporter, luminescence, 16 h; DNA damage induced by 5-fluorouridine; Potency, µM (titrated, usually from 46.1 µM), for inactives: top-dose activity change, negative = inhibition, actives largely listed as inhibitors; 2.3% of 330,000 active; AID 504467; also: % is scaled to controls: 0 for no effect and ±100 for the full control effect; nearly all actives have a fitted effect of over 55% in size
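HEK293T cells expressing luciferase-tagged ELG1 (2,000/well) received 5-Fluorouridine plus compound or DMSO for 16 hr at 37 °C. Luciferase was read by ONE-Glo luminescence after 30 min at room temperature.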
MCF10A rerep = inducers of DNA re-replication in MCF 10A breast cells; MCF 10A DNA re-replication, Hoechst nuclear intensity, 48 h; Potency, µM (highest dose often 46.1 µM), without a hit: top-dose activity, positive = re-replication, actives largely listed as activators; 2.9% of 350,000 active; also: % of control where 0% means no effect; nearly all actives have a fitted effect of over 50% in size
KB-3-1 cytotox = KB-3-1 parental cell cytotoxicity; 1.4% of 400,000 active; KB-3-1 viability, CellTiter-Glo ATP luminescence, 72 h; Potency, µM (top dose mostly 46.1 µM), usual class: cytotoxic; also: % is scaled to controls: 0 for no effect and ±100 for the full control effect; nearly all actives have a fitted effect of over 60% in size
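Luminescent ATP read-out (CellTiter-Glo) measures survival of drug-naive KB-3-1 cells after 72 h compound exposure at 37 °C. Titration series was screened from lowest to highest concentration, with DMSO vehicle plates as background controls.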
* hit, by the source's call; i = inactive; u = inconclusive; x = not tested or not shown. Shown are actives, neighbours in structure and some others; about 8.1% of the full set was active somewhere. Calls follow the shape of the dose curve; as a rule, active = well fitted curve in the direction sought with a large enough effect; inconclusive = small, poorly fitted or top-dose-only effect, or another doubt; inactive = no such curve, though single readings can be large; an effect the other way counts as inactive or inconclusive. Potency is read from the fitted curve at half-maximal effect.

SMILES	KB-V1 MDR tox	SW480 rereplic	ELG1 DNA repair	MCF10A rerep	KB-3-1 cytotox
Cc1ccc(NC(=O)c2sc3nc(-c4ccncc4)ccc3c2N)cc1	i	x	x	x	i
CCN(C(=O)c1cccs1)c1nc(-c2ccc(OC)cc2)cs1	i	u	u	u	i
COc1cc(-c2cc(NC(C)=O)c3ncc(-c4ccc(C(C)=O)cc4)n3c2)cc(OC)c1OC	23.1µM*	x	x	x	u
Cc1ccc(/C=N/NC(=O)Cc2ccc(Cl)cc2)c(O)c1	7.31µM*	7.31µM*	-25.5%	14.5%	u
O=C(NCc1ccccn1)c1ccc(Cl)c(S(=O)(=O)NCc2ccccc2)c1	i	-1.3%	-0.9%	-3.8%	i
CCN(CC)c1ccc(C=Nc2cc(C)ccc2C)c(O)c1	23.1µM*	u	u	2.5%	u
CN1CCN(C(CNC(=O)C(=O)Nc2ccc(Cl)cc2)c2cccnc2)CC1 (stereo not drawn)	i	x	x	x	i
COc1ccc(/C=C/C(=O)c2c(O)ccc3c(C)cc(=O)oc23)cc1	i	-4.0%	6.1%	20.6µM*	i
CCCCCn1c(SCC(=O)OCC)nc2cc(C(=O)NCc3ccco3)ccc2c1=O	20.6µM*	-7.3%	-21.8%	9.3%	i
OC[C@@H]1CN(CCN2CCOCC2)C[C@H](n2cnc3c(N4CCOCC4)ncnc32)O1	i	x	x	x	i
COc1ccc(-c2cc3ccccc3oc2=O)cc1NC(=O)c1ccc([N+](=O)[O-])o1	u	9.2µM*	-8.8%	7.31µM*	u
COc1ccc(CCNC(=O)Nc2nc(C(N)COCc3ccccc3)cs2)cc1OC (stereo not drawn)	i	x	x	x	i
O=C(NC1CCCCC1)C(c1ccncc1)N(Cc1ccccc1)C(=O)c1ccc(-c2ccccc2)[nH]1 (stereo not drawn)	23.1µM*	u	-29.7%	u	u
CN(CC(=O)Nc1ccc(Cl)c(S(=O)(=O)N2CCOCC2)c1)C(=O)c1cccs1	i	-2.9%	-12.1%	3.0%	i
CCc1ccc(S(=O)(=O)Nc2cccc(C3OCCCO3)c2)cc1	i	-12.8%	11.6µM*	-1.1%	i
Nc1nc2cc3ccccc3cc2[nH]c1=O	3.66µM*	6.2%	6.5%	4.5%	6.51µM*
Cc1ccc([N+](=O)[O-])cc1NC(=O)Nc1cccc(F)c1	u	u	16.4µM*	u	i
Cc1occc1-c1nnc(SCC(=O)N2CCN(c3ccccc3)CC2)n1C	i	-3.5%	u	1.1%	i
Clc1cccc(C[n+]2cc(-c3ccccc3)n3c2CCC3)c1	i	-33.3%	-8.2%	17.2%	9.2µM*
CN(C)S(=O)(=O)N(CC(=O)Nc1ccc(F)c(F)c1)c1ccccc1	20.6µM*	-9.3%	3.2%	2.6%	i
Oc1cccc(Nc2nc(N3CCOCC3)nc(N3CCOCC3)n2)c1	i	u	u	23.1µM*	u
O=C(/C=C/c1ccco1)Nc1cccnc1	i	-16.9%	u	-11.9%	i
O=C(O)CNc1nc(NCc2ccc(Cl)cc2)ccc1[N+](=O)[O-]	i	x	x	x	i
CSc1ccc(CN2CCC(C)(Oc3cccc(C#N)c3)C2)cc1 (stereo not drawn)	i	x	x	x	i
CCCCCCCCCCCC(=O)OCC(O)C1OCC(O)C1O (stereo not drawn)	x	1.1%	x	4.3%	x
SMILES	KB-V1 MDR tox	SW480 rereplic	ELG1 DNA repair	MCF10A rerep	KB-3-1 cytotox
COc1ccc(-c2nnc(SCC(=O)Nc3ccccc3)n2C)cc1	i	-1.6%	1.5%	1.4%	i
O=C(Nc1ccc(Cl)c(S(=O)(=O)N2CCOCC2)c1)c1cccs1	u	7.1%	25.9µM*	3.8%	i
COc1cc(N)c(Cc2nccc3cc(OC)c(OC)cc23)cc1OC	i	7.1%	u	-8.5%	i
CCOc1nc(Nc2ccc(F)cc2)nc(N2CCN(c3ccc(OC)cc3)CC2)n1	i	5.8%	u	5.3%	i
Cc1ccc(Cl)c2sc(N3CCN(C(=O)C4CC4)CC3)nc12	u	x	x	x	i
COc1ccc2nc(NCc3ccccc3)[nH]c2c1	u	14.6µM*	u	18.4µM*	9.2µM*
CC(=O)CC1c2ccccc2C=C(c2ccsc2)N1c1ccc(-c2cccs2)cc1 (stereo not drawn)	i	x	x	x	u
COCCN1CC(C(=O)N2CCC(Oc3ccccc3OC)CC2)CCC1=O (stereo not drawn)	x	-3.2%	4.2%	-0.4%	x
COCCCNC(=S)N/N=C/c1ccc(OC)c(Br)c1	i	3.26µM*	9.2%	29.3%	i
Fc1ccc(/C=C/c2ccc3ccccc3n2)cc1	i	x	x	x	11.6µM*
COc1ccc(S(=O)(=O)N2CCOCC2)cc1NC(=O)CNC(=O)c1cccs1	i	4.8%	u	-3.4%	i
O=[N+]([O-])c1cccc(NC2=NCCC2)c1	i	0.4%	-12.4%	-0.7%	13µM*
CN(C)C1=NCC(CSC(=N)N)S1 (stereo not drawn)	i	8.2µM*	4.8%	u	i
CCSc1nsc(NC(=O)Nc2ccccc2Cl)n1	u	18.5%	x	u	u
O=C1OCC2=C1C(c1ccc3c(c1)OCO3)c1cc3c(cc1O2)OCO3 (stereo not drawn)	1.46µM*	4.61µM*	x	8.2µM*	3.26µM*
Cc1ccc2nc(Cl)c3nnnn3c2c1	u	1.84µM*	u	2.59µM*	u
CCn1c(SCC(=O)Nc2oc(C)c3c(C)n[nH]c(=O)c23)nnc1-c1ccco1	i	x	x	x	i
CCN(CC)c1ccc(/C=N/NC(=O)c2cccc(S(=O)(=O)N3CCOCC3)c2)c(O)c1	u	u	u	14.6µM*	7.31µM*
Cc1cccc(Cn2c(=O)c3c(nc4n3CCN4Cc3ccco3)n(C)c2=O)c1	i	-12.4%	20.6µM*	4.2%	i
C#CCOc1ccc(C2C(C(=O)OC)=C(C)NC3=C2C(=O)c2ccccc23)cc1OCC (stereo not drawn)	i	x	x	x	i
COC(=O)C1=C(c2ccccc2)c2ccccc2S(=O)(=O)N1CC(=O)Nc1ccc(F)c(F)c1	i	x	x	x	i
COc1cc(S(=O)(=O)N(Cc2cccs2)CC2CCCO2)ccc1-n1cnnn1 (stereo not drawn)	u	2.3%	-5.0%	12.3%	i
COc1ccc(NS(=O)(=O)c2ccc(N3CCCC3)c(NC(=S)Nc3ccc(SC(F)F)cc3)c2)cc1	u	-89.7%	23.1µM*	-6.1%	u
CCOc1ccc(NC(=O)Cn2nnc(-c3ccccc3NC(=O)CC)n2)cc1	u	-1.1%	u	19.4%	i
O=[N+]([O-])c1ccccc1/C=N/N1CCN(c2ccccn2)CC1	14.6µM*	-3.2%	u	28.3%	i
